Compound activity (PubChem BioAssay)
This is a sample that favours compounds with a hit; in the whole collection about 19% have one here.
TDP1 block = qHTS Assay for Inhibitors of Tyrosyl-DNA Phosphodiesterase (TDP1); 350,000 tested, 0.28% active; AID 485290, 2010; recombinant TDP1, AlphaScreen DNA substrate cleavage; Potency, µM (highest dose often 130 µM), inactives show at the highest dose activity change, negative = inhibition, hits mostly inhibitors; Tyrosyl-DNA phosphodiesterase 1 (Homo sapiens), Q9NUW8; further: nearly all actives have a fitted effect of over 40% in size
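Recombinant human Tdp1 (E. coli-expressed, 1 nM final) preincubated with compounds 15 min at room temperature, then 5'-biotin/3'-phosphotyrosine-FITC DNA substrate (15 nM final) added for 5 min. AlphaScreen beads (10 ug/ml final) added 10 min; cleavage lowers signal.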
TDP1 cell noCPT = qHTS for Inhibitors of human tyrosyl-DNA phosphodiesterase 1 (TDP1): qHTS in cells in absence of CPT; DT40 Tdp1-/- hTDP1 cells, no CPT, ATP luminescence, 48 h; Potency, µM (series often up to 46.2 µM), for the others: at the top dose activity change, negative = growth inhibition, most hits filed as inhibitors; 420,000 tested, 15% active; further: nearly all actives have a fitted effect of over 55% in size
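Compound effects on proliferation are scored in DT40 Tdp1-/-;hTDP1 cells in the absence of CPT. ATP levels (CellTiter-Glo luminescence) are recorded after a ≥48 hr, 37 °C incubation.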
TDP1 cell CPT = qHTS for Inhibitors of human tyrosyl-DNA phosphodiesterase 1 (TDP1): qHTS in cells in presence of CPT | 420,000 tested, 12% active | Potency, µM (top dose mostly 46.2 µM), inactives show at the top dose activity change, negative = growth inhibition, actives largely listed as inhibitors | chicken DT40 Tdp1-/-;hTDP1 cells + 20 nM CPT, ATP luminescence, 48 h; further: nearly all actives have a fitted effect of over 55% in size
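Chicken DT40 Tdp1-/- cells complemented with human TDP1, 400 cells/well, exposed to compounds plus 20 nM camptothecin for at least 48 h at 37 C; viability read as ATP content by CellTiter-Glo luminescence.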
VP16 counter = VP16 counterscreen qHTS for inhibitors of ROR gamma transcriptional activity; 310,000 tested, 3.5% active; Potency, µM (titrated, usually from 53.6 µM), inactives show at the top dose activity, negative = inhibition, most hits filed as inhibitors; Drosophila S2 Gal4-VP16 UAS-luciferase, luminescence, 20 h; AID 2546, 2010;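 further: Gal4-VP16 expression switched on by copper sulfate through the metallothionein promoter; nearly all actives have a fitted effect of over 50% in size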
RORgamma inh = qHTS for inhibitors of ROR gamma transcriptional activity; Nuclear receptor ROR-gamma (Mus musculus), P51450; Drosophila S2 Gal4-RORgamma UAS-luciferase reporter, 20 h; Potency, µM (doses to about 53.6 µM), inactives show top-dose activity change, negative = inhibition, hits mostly inhibitors; 310,000 tested, 5.4% active; AID 2551, 2010; further: nearly all actives have a fitted effect of over 60% in size
Target sequence (P51450 whole entry, looked up, the tested form may be a part): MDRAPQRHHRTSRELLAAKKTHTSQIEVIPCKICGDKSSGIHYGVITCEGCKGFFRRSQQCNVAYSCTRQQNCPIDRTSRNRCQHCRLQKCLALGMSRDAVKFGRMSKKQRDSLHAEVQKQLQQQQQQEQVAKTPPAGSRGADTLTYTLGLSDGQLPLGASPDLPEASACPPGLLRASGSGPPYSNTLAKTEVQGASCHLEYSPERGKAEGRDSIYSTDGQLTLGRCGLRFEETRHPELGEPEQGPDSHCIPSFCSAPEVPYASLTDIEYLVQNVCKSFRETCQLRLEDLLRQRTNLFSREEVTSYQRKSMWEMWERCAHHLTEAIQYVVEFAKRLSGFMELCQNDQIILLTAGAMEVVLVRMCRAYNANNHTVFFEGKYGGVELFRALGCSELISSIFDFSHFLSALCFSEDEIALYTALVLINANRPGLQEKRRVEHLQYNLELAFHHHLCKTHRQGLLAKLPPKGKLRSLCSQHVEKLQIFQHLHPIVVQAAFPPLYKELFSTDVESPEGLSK
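Compounds are pin-transferred onto Drosophila Schneider cells expressing a copper-inducible Gal4–ROR gamma transactivation domain fusion. After 1 hr, copper sulfate is added to 700 uM final; luciferase is read 20 hr later.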
* = called active by the depositor; ? = inconclusive; . = no result given; ! = not confirmed by another sample; [ ] = another dose, or the depositor's remark. The call rests on the fitted dose curve; in most records, active means well fitted curve in the direction sought with a large enough effect; inconclusive means small, poorly fitted or top-dose-only effect, or another doubt; inactive means no such curve, though single readings can be large; an effect the other way counts as inactive or inconclusive. On the % scale 0 is the no-effect control and ±100 the full control effect; potency means the concentration at half of the fitted maximal effect.

SMILES	TDP1 block	TDP1 cell noCPT	TDP1 cell CPT	VP16 counter	RORgamma inh
c1ccc(-c2nnc(CN3CCCc4ccccc43)o2)cc1	11.6%	23.1µM*	?	?	-32.2%
CN(Cc1ccccc1NS(=O)(=O)c1ccc2ccccc2c1)C1CCCCC1	8.0%	20.6µM*	?	-4.2%	-23.6%
O=C(CN1C(=O)c2ccccc2C1=O)OCCOCCN=C1NS(=O)(=O)c2ccccc21	1.2%	-13.1%	5.5%	-6.4%	36.8%
Cc1cc(C)c(S(=O)(=O)N2CCOCC2)cc1NS(=O)(=O)c1cc(OCC(N)=O)c(C)cc1Cl	4.8%	8.1%	-8.5%	0.7%	19.0%
COc1ccc(Cc2c(-c3ccc(C#N)cc3)nc3c(Cl)cc(C(F)(F)F)cn23)c(C)c1	.	18.4µM*	?	.	.
CCCC[C@@H]1C[C@H]1C(NC(=O)c1cccs1)c1ccc(C(F)(F)F)cc1 (some centres not stated)	-3.3%	.	.	1.4%	-25.2%
COc1ccc2[nH]c3c(c2c1)CCNC3C1CC=C(C)CC1 (configuration not stated)	2.9%	6.51µM*	9.2µM*	1.7%	1.9%
Cc1ccc(NC(=O)CCCn2c(=O)c3cccn3c3ccccc32)cc1C	0.0%	11.6µM*	16.4µM*	.	.
COc1ccc(F)c(CN(C)CC2CCCN(CCc3ccc(F)cc3)C2)c1 (configuration not stated)	4.5%	16.4µM*	?	1.7%	-46.5%
CCc1ccc(-c2cc(C(=O)Nc3c(C)n(C)n(-c4ccccc4)c3=O)c3ccccc3n2)s1	4.0%	16.4µM*	?	4.8%	44.6%
COCCCNC(=O)c1ccc(Cn2c(SCc3ccc(F)cc3)nc3cccnc32)cc1	1.2%	14.6µM*	?	.	.
O=S(=O)(Nc1ccc2c(c1)nc1n2CCN(Cc2ccccc2)C1)c1ccccc1	5.7%	23.1µM*	23.1µM*	-7.0%	?
CCCO/N=C1/C(=O)N(c2ccccc2)c2ccccc21	8.8%	23.1µM*	13µM*	-13.8%	11.3%
CC1C(=O)CC(c2ccc([N+](=O)[O-])cc2)NC1c1ccc([N+](=O)[O-])cc1 (configuration not stated)	8.4%	?	?	19.1%	23.0%
Cc1csc(-c2cnn(-c3ccccc3)c2NC(=O)c2ccc(C(F)(F)F)cc2)n1	7.0%	23.1µM*	?	3.0%	-8.2%
O=C(NCCC1CCCCN1S(=O)(=O)c1ccc(Cl)cc1)C(=O)NCc1ccncc1 (configuration not stated)	0.1%	?	?	.	.
Cc1c(/C=N/NC(=O)c2ccccc2O)c2ccccn2c1C(=O)c1ccc(F)cc1	-2.4%	23.1µM*	?	-27.8%	-1.3%
Cc1cc(C)n(-c2cc(C(C)(C)C)nc3c(-c4ccc(Cl)cc4)cnn23)n1	-4.8%	?	11.2µM*	17.2%	-1.5%
O=C(c1ccc(F)cc1)N1CCC(c2nc3ccccc3o2)CC1	-3.6%	?	?	.	.
COc1ccc(/C=C(/NC(=O)c2ccc(Br)cc2)C(=O)Nc2cccc(C(=O)O)c2)cc1	.	11.1%	0.5%	.	.
CN(C)c1cc[n+](CC(=O)Nc2cccc([N+](=O)[O-])c2)cc1	.	3.26µM*	?	1.8%	-2.4%
COc1cccc(-c2nc(N3CCN(Cc4ccccc4)CC3)c3ccccc3n2)c1O	6.1%	16.4µM*	?	4.2%	-16.5%
COc1cc(NC(=O)COc2cc(O)c3c(c2)OC(C)(C)CC3=O)cc(OC)c1OC	.	0.259µM*	0.461µM*	2.51µM*	?
O=C(Nc1cccc(Cl)c1)N1CCOCC1	.	26.4%	-9.3%	4.3%	-0.7%
COCCNC(=O)c1c(N)n(/N=C/c2cccs2)c2nc3ccccc3nc12	2.3%	16.4µM*	?	-3.6%	-7.6%
SMILES	TDP1 block	TDP1 cell noCPT	TDP1 cell CPT	VP16 counter	RORgamma inh
NC(C(=O)O)[C@@H]1CC(Cl)=NO1 (some centres not stated)	-7.9%[56.1 µM]	.	.	-6.4%	-4.6%
Cc1nc2c(-c3ccc(F)cc3)c(C)nn2c(C)c1CCC(=O)N1CCN(c2ccccc2)CC1	2.3%	?	18.4µM*	4.0%	-24.3%
Cc1cc(N(CC(=O)O)S(C)(=O)=O)ccc1Br	7.0%	-2.3%	2.1%	-12.8%	-10.7%
CC(=O)C1=C(O)CCC1=NCCc1ccccc1	4.2%	-9.7%	-16.7%	-19.1%	-10.1%
Cc1ccccc1NC(=O)Cc1nc(COC(=O)c2cccc(C)c2O)cs1	1.2%	4.2%	-12.4%	-3.7%	-23.3%
O=C(Cn1c(=O)n(Cc2ccccc2)c(=O)c2oc3ccccc3c21)Nc1ccc(Cl)cc1	-2.6%	18.4µM*	?	.	.
CCC(=O)Nc1cc(C)c(NC(=O)C23CC4CC(CC(C4)C2)C3)cn1	5.4%[56.1 µM]	-13.0%	-16.4%	-6.7%	25.1%
CC(=O)OC1CC2C(C)(C)C(O)CC(O)[C@@]2(C)C2CC[C@@]3(C)C(=CC(=O)OC3c3ccoc3)[C@]12C (some centres not stated)	-7.7%	?	?	11.5%	5.0%
CC1=NN(C(=O)c2ccccc2C)C(O)(c2ccc(Cl)cc2)C1 (configuration not stated)	.	?	?	7.94µM*	6.31µM*
Cc1cc(=O)c2c(O)c3c(O)cc(=O)c4c3c3c(cc(O)c1c23)C(C)(C)C=4O	8.1%	0.731µM*	1.03µM*!	3.98µM*	7.08µM*!
CCCn1c(=NC(=O)c2ccco2)c(C(=O)OCC)cc2c(=O)n3ccccc3nc21	0.0%	?	?	1.2%	-33.8%
CCc1nnc(NC(=O)c2ccc(S(=O)(=O)N(CCOC)CCOC)cc2)o1	5.1%	2.4%	-3.9%	6.31µM*	2.24µM*
O=C(NCc1n[nH]c(=S)n1-c1ccc([N+](=O)[O-])cc1)c1ccc(S(=O)(=O)N2CCOCC2)cc1	5.0%	-3.1%	-7.4%	3.2%	-4.8%
CN1CCN(C(=S)c2ccc(OCC(=O)Nc3cccc(C(F)(F)F)c3)cc2)CC1	0.0%	9.2µM*	20.6µM*	?	?
O=c1cc(O)c(-c2cccc(Cl)c2)c(Cl)[nH]1	-1.5%	-8.7%	-12.1%	2.7%	-2.4%
C[C@@]12CCC[C@H]1[C@@H]1CC[C@H]3C[C@@H](O)CC[C@]3(C)[C@H]1CC2	.	11.9%	-6.2%	.	.
CCOC(=O)/C(=C\c1ccccc1)C(=O)CCN1CCOCC1	.	1.46µM*	1.64µM*	.	.
CC(c1ccco1)N(C(=O)c1ccccc1F)c1ccccn1 (configuration not stated)	0.0%	-7.0%	11.3%	1.6%	-2.7%
Nc1c(-c2n[nH]c(=S)n2-c2ccc(Cl)cc2Cl)cnn1-c1ccccc1	.	-14.0%	1.5%	-19.1%	2.82µM*
CC(C)Oc1cccc(C(=O)C2CCCN(Cc3ccc(Oc4ncccn4)cc3)C2)c1 (configuration not stated)	3.6%	?	4.7%	-9.1%	4.2%
